The values that follow come from PubChem BioAssay.

The term inhibition denotes the change of the read-out against control, counted positive when it falls.

The source made the active and inactive calls.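 The calls were made as follows, unless noted: active = NADPH fluorescence slope more negative than the mean of all samples by about 3 SD, 99.7% confidence; inactive = the rest.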

Experiment [1] is described as follows: inhibitors of TNFa-induced NFkB p65 translocation, primary screen, imaging, HUVEC, MLSMR starter and 10KST1 sets (AID 438;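 active = inhibition above 20% together with a positive visual image hit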;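 also: compound added about 3h40 before a 20 min TNFalpha stimulation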;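 as to inhibition: signal is the nuclear over cytoplasmic p65 intensity ratio per well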). As to conditions: HUVEC TNFa-induced p65 nuclear translocation; cell count: measured here: nuclei count (cytotoxicity indicator), at 2.08 µM; inhibition: at 2 µM, stronger effect = higher value, 0% TNFa-plus-vehicle, 100% no-TNFa wells.
The nature of experiment [2]: inhibitors of mutant huntingtin aggregation, primary screen, imaging, exon1htt(103Q)mCFP cells, high-content imaging (AID 483;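 active = visual image review flags a hit and inhibition of aggregation exceeds 20%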;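 also: compound exposure lasted 3 days before fixation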;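 as to nuclei count: percent of the per-plate median nuclei count of sample wells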). As to conditions: exon1htt(103Q)mCFP cell line, aggregate imaging, at 2 µM; inhibition of aggregation: stronger effect = higher value; nuclei count: measured here: cell count, toxicity.
Experiment [3] in a line: inhibitors of E-selectin induction by TNFa, primary screen, imaging, HUVEC, immunofluorescence, MLSMR starter and 10KST1 sets (AID 487;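 active = visually confirmed hit in the image check and inhibition above 20%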;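 as to inhibition: signal is fraction of cell area covered by stained E-selectin grains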;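 as to nuclei count: 100% = median nuclei count of all wells on the same plate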). As to conditions: HUVEC TNFalpha-induced E-selectin immunofluorescence imaging, at 2 µM; inhibition: stronger effect = higher value; nuclei count: measured here: cell number, toxicity.
Experiment [4] has as its target Voltage-gated potassium channel subunit beta-2 (Rattus norvegicus) (UniProt P62483). Nature of the experiment: KvBeta enzyme negative modulators, primary screen, biochemical, NADPH fluorescence (AID 622;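 active = fluorescence slope higher than the sample average by over 3 SD, cut at about -0.22 in these data, passing the limit was not always enough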;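 also: slope of raw intensity against log time taken from 70 to 1610 s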). Conditions: recombinant KvBeta, 4-cyanobenzaldehyde reduction, at 10 µM, stronger effect = higher value.
The target is the same in experiment [5]. Kind of experiment: KvBeta positive modulators, primary screen, biochemical, NADPH fluorescence (AID 623).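 Also: fluorescence intensity change per second fitted from 20 to 320 s.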 As to conditions: Recombinant KvBeta, NADPH fluorescence decrease slope, 10 min; at 10 µM; stronger effect = lower value.
The target in experiment [6] is Alpha-2C adrenergic receptor (Homo sapiens) (UniProt P18825). Nature of the experiment: modulators of alpha2C/GIRK thallium flux, primary screen, cell-based, HEK293 alpha2C/GIRK1/2 (AID 624;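 active = fluorescence slope after compound addition differing from the mean of all screened samples at 99.7% confidence, in either direction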;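 also: slope of fluorescence ratio to pre-addition baseline per second over 15 to 24 s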). Conditions: thallium flux BTC fluorescence, at 10 µM, actives lie on both sides.
Experiment [7] can be described thus: inhibitors of Sendai virus-induced IRF3 signaling, primary screen, TLR/RLR signaling modifier project, cell-based, Sendai virus stimulus, luciferase, 10K MLSCN set (AID 602276;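 active = inhibition at or above 50% at 10 µM; inactive = inhibition below 50%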;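 also: firefly luciferase from ISG56 promoter only with Renilla not read in this screen; 0% = Sendai virus plus DMSO and 100% = medium plus DMSO without virus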). As to conditions: HEK293 RL24 IRF3 luciferase reporter, at 10 µM, stronger effect = higher value. Background: Reporter assays use an easily measured gene product as a stand-in for the process of interest.

A short description of experiment [8]: inhibitors of poly I:C-induced TLR3 signaling, primary screen, cell-based, poly I:C stimulus, luciferase, 10K MLSCN set (AID 602277;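 active = inhibition of the reporter signal at or above 50%; inactive = inhibition below 50%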). As to conditions: HEK293-TLR3 RL24 IRF3 luciferase reporter, at 10 µM, stronger effect = higher value.

Alpha-2C adrenergic receptor (Homo sapiens), sequence (P18825 whole entry, looked up): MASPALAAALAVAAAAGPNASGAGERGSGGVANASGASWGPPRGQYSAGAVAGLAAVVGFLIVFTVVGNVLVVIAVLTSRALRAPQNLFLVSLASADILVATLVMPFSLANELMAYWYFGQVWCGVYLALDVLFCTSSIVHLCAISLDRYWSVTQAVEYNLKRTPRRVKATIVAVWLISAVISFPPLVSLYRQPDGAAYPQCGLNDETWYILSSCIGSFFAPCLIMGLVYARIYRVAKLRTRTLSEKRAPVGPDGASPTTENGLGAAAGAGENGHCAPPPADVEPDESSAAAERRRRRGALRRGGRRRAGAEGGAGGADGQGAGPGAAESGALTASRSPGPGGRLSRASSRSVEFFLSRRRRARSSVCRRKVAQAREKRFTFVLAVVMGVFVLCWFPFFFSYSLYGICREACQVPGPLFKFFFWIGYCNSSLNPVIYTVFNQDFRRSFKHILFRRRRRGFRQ
Voltage-gated potassium channel subunit beta-2 (Rattus norvegicus), sequence (P62483 whole entry, looked up): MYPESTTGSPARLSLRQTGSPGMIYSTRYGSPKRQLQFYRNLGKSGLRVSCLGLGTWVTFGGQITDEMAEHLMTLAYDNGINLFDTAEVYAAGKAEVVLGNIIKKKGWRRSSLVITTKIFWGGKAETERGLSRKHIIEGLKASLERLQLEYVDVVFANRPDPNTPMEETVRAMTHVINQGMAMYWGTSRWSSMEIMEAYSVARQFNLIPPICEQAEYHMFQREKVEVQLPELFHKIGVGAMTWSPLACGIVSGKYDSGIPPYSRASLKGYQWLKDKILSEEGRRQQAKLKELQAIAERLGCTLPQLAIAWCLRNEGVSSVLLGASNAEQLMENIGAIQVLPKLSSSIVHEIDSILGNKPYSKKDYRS

As for `C=CCn1c(SC(C)C(=O)NC2(C#N)CCCCC2)nnc1-c1ccc(OC)cc1` (centres undefined), the cell count in experiment [1] was found to be 612. For the same compound, the inhibition is 9.9% (inactive) in experiment [1], -154% (inactive) in experiment [3], 22.5% (inactive) in experiment [7] and 21.6% (inactive) in experiment [8]. Further, in experiment [2], the inhibition of aggregation was 6.2% (inactive). Also, the nuclei count was 95% in experiment [2] and 94% in experiment [3]. Besides, the fluorescence slope in experiment [4] is -0.594 (inactive). Also, the NADPH fluorescence slope in experiment [5] is -3.3e-05 (inactive). In experiment [6], the slope was 0.00361 (inactive).

Consider `CC1CCCc2sc3nc(NCc4ccco4)n4ncnc4c3c21` (centres undefined), for which the cell count in experiment [1] came to 335. The inhibition is 7.7% (inactive) in experiment [1], 5.2% (inactive) in experiment [3], 2.57% (inactive) in experiment [7] and -0.465% (inactive) in experiment [8]. In addition, in experiment [2], the inhibition of aggregation is 8.4% (inactive). The nuclei count in experiment [2] worked out at 17.7%; in experiment [3] it was 112%. Further, the fluorescence slope in experiment [4] is -0.514 (inactive). The NADPH fluorescence slope in experiment [5] was -9.2e-06 (inactive). Moreover, in experiment [6], the slope is 0.00555 (inactive).

Take `Cc1cccc2cc(COC(=O)C(C)(C)C)c(=O)[nH]c12`: the cell count in experiment [1] came out at 364. Besides, the inhibition was 5.1% (inactive) in experiment [1], 14.2% (inactive) in experiment [3], 10.9% (inactive) in experiment [7] and 22.5% (inactive) in experiment [8]. Besides, in experiment [2], the inhibition of aggregation was 2.3% (inactive). Also, the values for the nuclei count in experiment [2] and in experiment [3] were 102% and 89.1%, respectively. Besides, the fluorescence slope in experiment [4] was -0.471 (inactive). In experiment [5], the NADPH fluorescence slope is 3.7e-06 (inactive). Besides, the slope in experiment [6] is 0.0027 (inactive).

For the compound `N=c1c(C(=O)NCc2ccc3c(c2)OCO3)cc2c(=O)n3ccccc3nc2n1Cc1cccnc1`, the cell count in experiment [1] was found to be 690. Besides, the inhibition is -5.2% (inactive) in experiment [1], -18.5% (inactive) in experiment [3], 13.3% (inactive) in experiment [7] and 23.4% (inactive) in experiment [8]. For the same compound, the inhibition of aggregation in experiment [2] is -21.7% (inactive). Moreover, the results for the nuclei count in experiment [2] and in experiment [3] were 72.7% and 109%, respectively. In addition, the fluorescence slope in experiment [4] was -0.427 (inactive). Further, the NADPH fluorescence slope in experiment [5] was 3.2e-05 (inactive). Besides, the slope in experiment [6] is 0.00617 (inactive).

In the case of `O=S(=O)(NCc1ccccc1)c1ccc2c(c1)OCCO2`, the cell count in experiment [1] was found to be 454. In addition, the inhibition was -10.7% (inactive) in experiment [1], -117% (inactive) in experiment [3], -0.346% (inactive) in experiment [7] and -1.95% (inactive) in experiment [8]. In addition, the inhibition of aggregation in experiment [2] is -10.8% (inactive). Moreover, the nuclei count is 100% in experiment [2] and 121% in experiment [3]. Besides, the fluorescence slope in experiment [4] was -0.599 (inactive). The NADPH fluorescence slope in experiment [5] is -3.9e-05 (inactive). In addition, the slope in experiment [6] is 0.00569 (inactive).

With `CN(C)c1ccc(C(=O)Nc2nnc(-c3ccc(Cl)cc3)o2)cc1`, in experiment [1], the cell count was found to be 671. Also, the inhibition in experiment [1] is 1.3% (inactive); in experiment [3] it was -46.6% (inactive); in experiment [7], 13% (inactive); in experiment [8] it was 29.7% (inactive). In addition, the inhibition of aggregation in experiment [2] is -15.9% (inactive). The results for the nuclei count in experiment [2] and in experiment [3] were 109% and 113%, respectively. The fluorescence slope in experiment [4] was -0.409 (inactive). The NADPH fluorescence slope in experiment [5] was -6.1e-05 (inactive). Also, the slope in experiment [6] is 0.00542 (inactive).

As to `COCCNC(=O)c1snc2ccc(Cl)cc12`, the cell count in experiment [1] stood at 375. In addition, the inhibition was 6.7% (inactive) in experiment [1], -175% (inactive) in experiment [3], -23.6% (inactive) in experiment [7] and -62.4% (inactive) in experiment [8]. Moreover, the inhibition of aggregation in experiment [2] was 4.9% (inactive). In addition, the nuclei count was 89.8% in experiment [2] and 97.3% in experiment [3]. Also, in experiment [4], the fluorescence slope is -0.563 (inactive). In addition, in experiment [5], the NADPH fluorescence slope was 3.8e-05 (inactive). Further, in experiment [6], the slope is 0.00546 (inactive).

Consider `CC(C)=CCCC(C)N(C=O)C(C)CCC=C(C)C` (centres undefined), for which the cell count in experiment [1] is 470. For the same compound, the inhibition in experiment [1] was 8.1% (inactive); in experiment [3], -144% (inactive); in experiment [7], 10.3% (inactive); in experiment [8] it was -8.14% (inactive). Further, the inhibition of aggregation in experiment [2] was 4.3% (inactive). Also, the nuclei count stood at 98.2% in experiment [2] and 126% in experiment [3]. In experiment [4], the fluorescence slope was -0.598 (inactive). Moreover, the NADPH fluorescence slope in experiment [5] was -1.6e-06 (inactive). Moreover, the slope in experiment [6] is 0.00568 (inactive).

With `CCN(CC)C(=O)CSc1nnc([C@@H](N)Cc2ccccc2)o1`, the cell count in experiment [1] turned out to be 673. Further, the inhibition was 1.7% (inactive) in experiment [1], -0.8% (inactive) in experiment [3], 15.4% (inactive) in experiment [7] and 22% (inactive) in experiment [8]. In addition, in experiment [2], the inhibition of aggregation was -2.7% (inactive). Moreover, the nuclei count in experiment [2] worked out at 84.3%; in experiment [3] it was 96%. The fluorescence slope in experiment [4] was -0.499 (inactive). In experiment [5], the NADPH fluorescence slope is 1.4e-05 (inactive). The slope in experiment [6] is 0.00547 (inactive).

For the compound `Cc1noc(/C=C/N(C)C)c1S(=O)(=O)N1CCc2ccccc21`, in experiment [1], the cell count turned out to be 611. The inhibition is 3.4% (inactive) in experiment [1], -60.7% (inactive) in experiment [3], -1.69% (inactive) in experiment [7] and 55.2% (active) in experiment [8]. Also, the inhibition of aggregation in experiment [2] is 24.9% (inactive). Besides, the nuclei count in experiment [2] worked out at 89.8%; in experiment [3], 115%. The fluorescence slope in experiment [4] is -0.558 (inactive). Further, the NADPH fluorescence slope in experiment [5] is -8.6e-06 (inactive). Besides, in experiment [6], the slope is 0.00715 (inactive).

Turning to `O=C(c1ccc(-c2ccccc2)cc1)N1CCC(C(=O)N2CCCC2)CC1`, the cell count in experiment [1] was determined as 237. Besides, the inhibition was -4.7% (inactive) in experiment [1], -17.6% (inactive) in experiment [3], 16% (inactive) in experiment [7] and 8.25% (inactive) in experiment [8]. For the same compound, the inhibition of aggregation in experiment [2] is 0.5% (inactive). Moreover, the nuclei count in experiment [2] is 91.7%; in experiment [3] it was 101%. Besides, in experiment [4], the fluorescence slope was -0.388 (inactive). Moreover, the NADPH fluorescence slope in experiment [5] is -5.3e-05 (inactive). Further, the slope in experiment [6] is 0.00472 (inactive).

On to `FC(F)(F)c1cccc(N2CCN(c3nnnn3-c3ccccc3)CC2)c1`, for which, in experiment [1], the cell count amounted to 394. Besides, the inhibition was -3.8% (inactive) in experiment [1], -98.2% (inactive) in experiment [3], 10.2% (inactive) in experiment [7] and 2.35% (inactive) in experiment [8]. The inhibition of aggregation in experiment [2] was -1.6% (inactive). Further, the nuclei count was 96.2% in experiment [2] and 112% in experiment [3]. Besides, the fluorescence slope in experiment [4] was -0.647 (inactive). Also, the NADPH fluorescence slope in experiment [5] is 1.2e-05 (inactive). Moreover, in experiment [6], the slope was 0.00945 (inactive).

With `CN(C)c1ccc2c(c1)OC(N)=C(C#N)C2c1cccc(F)c1` (centres undefined), in experiment [1], the cell count stood at 404. The inhibition was 11.5% (inactive) in experiment [1], -8.8% (inactive) in experiment [3], 36.6% (inactive) in experiment [7] and 82.9% (active) in experiment [8]. Besides, in experiment [2], the inhibition of aggregation is -56.1% (inactive). For the same compound, the values for the nuclei count in experiment [2] and in experiment [3] were 3% and 103%, respectively. The fluorescence slope in experiment [4] is -0.515 (inactive). Further, in experiment [5], the NADPH fluorescence slope was 1.1e-05 (inactive). Also, the slope in experiment [6] was 0.0134 (active).

For the compound `CC1(C)C(=O)Nc2ccccc2N1C(=O)COC(=O)Cn1cnc2ccccc2c1=O`, in experiment [1], the cell count was 465. For the same compound, the inhibition was 2.5% (inactive) in experiment [1], -67.7% (inactive) in experiment [3], 7.38% (inactive) in experiment [7] and 20.1% (inactive) in experiment [8]. For the same compound, the inhibition of aggregation in experiment [2] was -1.8% (inactive). Moreover, the nuclei count came to 107% in experiment [2] and 116% in experiment [3]. Moreover, the fluorescence slope in experiment [4] was -0.364 (inactive). The NADPH fluorescence slope in experiment [5] is -1.3e-05 (inactive). Besides, in experiment [6], the slope was 0.00422 (inactive).
